# High-throughput results deposited in PubChem BioAssay by National Center for Advancing Translational Sciences (NCATS).
# Shown are actives, neighbours in structure and some others; about 21% of the full set was active somewhere.
# Pf growth 48h: P. falciparum growth inhibition at 48 hours (one generation); P. falciparum luciferase growth in erythrocytes, 48 h; Potency, µM (doses to about 28.7 µM), usual class: inhibitors; 5.9% of 310,000 active; AID 504832
#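 Here the parasites carry a stable luciferase gene and grow inside erythrocytes in Albumax-based RPMI medium with compound for one erythrocytic cycle. Activity is scored as loss of luminescent signal.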
# Pf growth 96h: inhibits malaria parasite growth, 96 h. AID 504834. P. falciparum luciferase reporter growth, 96 h. 6.9% of 320,000 active. Potency, µM (series often up to 28.7 µM), usual class: inhibitors
#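 Parasite growth measured via integrated firefly luciferase reporter in P. falciparum. Infected erythrocytes at 2% hematocrit, 0.05% parasitemia final were treated 96 hours at 37 C under 5% CO2, and luminescence was read.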
# Shiga toxin inh: blocks Shiga toxin action in Vero cells. inhibition, % at 38.7 µM. 9.2% of 290,000 active. Vero cells, Shiga toxin protein synthesis inhibition reporter; in the data active = inhibition mostly above about 28%, no sharp cut-off; inactive = mostly below about 43%
# HCV inhibitor: inhibitors of hepatitis C virus infection. Potency, µM (titrated, usually from 41.8 µM), most hits filed as inhibitors. 3.4% of 340,000 active. Huh7.5.1 HCVcc-Cre infection, luciferase reporter, 44 h. AID 651820
#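 Reporter virus HCVcc-Cre (~0.5 moi) infects cells exposed to compound; seeding density 1,000 cells/well with 4 h settling beforehand. Luminescence, 15 sec read, taken 44 h post-infection following a 15 min RT substrate incubation.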
# HCMV antiviral: blocks human cytomegalovirus replication; activity change, negative = inhibition, % at 57.5 µM; HFF cells, HCMV-luciferase reporter, 72 h; stronger effect = lower value; AID 1259415; 4.5% of 410,000 active; in the data active = activity change below about -60%; inconclusive = no clear call, values can overlap the other calls; inactive = above about -39%
#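 Inhibition of viral replication was scored as loss of reporter luminescence in HFFs infected with HCMV-luciferase (MOI 1 PFU/cell) for 72 h; compounds tested at 2 doses, normalized to buffer and Salinomycin controls.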
# CHX counter: affects cycloheximide protein synthesis inhibition readout, counter-screen. cell reporter, cycloheximide protein synthesis inhibition counterscreen. max response, %. 12% of 300,000 active; in the data active = max response mostly above about 13%, no sharp cut-off; inactive = mostly below about 14%; note: read at 38.3 µM for the half of the compounds with a filed dose
# Numbers stand for hits; – = inactive; ? = inconclusive; · = no result given; [ ] = dose if it differs, or a comment. Unless noted, calls come from the whole dose curve; as a rule, active = well fitted inhibition curve with a large enough effect; inconclusive = small, poorly fitted or top-dose-only effect, or another doubt; inactive = no such curve, though single readings can be large or run the other way.
SMILES,Pf growth 48h,Pf growth 96h,Shiga toxin inh,HCV inhibitor,HCMV antiviral,CHX counter
O=[N+]([O-])/C(C(Cl)=C(Cl)Cl)=C1\Nc2ccccc2O1,–,–,71,–,–,17
CCC(C)[C@@H](N)C(=O)N/N=C/c1ccc2ncccc2c1 (some centres undefined),?,12µM,–,–,–,–
Cc1ccc(S(=O)(=O)N2CCCCC2)cc1NC(=O)c1cc(F)c(F)c(F)c1F,·,·,·,?,–,·
Cc1ccc(NC2=CC(=O)CC(c3ccc(Cl)cc3)C2)cc1 (centres undefined),13µM,?,–,–,–,–
O=C(CSc1cccc2cccnc12)N1CCCC1,–,–[5.75 µM],37,0.71µM,?,42
CCn1ccnc1CN(C)Cc1cn(-c2ccc(C)cc2)nc1-c1cccc(C)c1,6.6µM,?,–,–,–,–
CC(=O)N1CCC(c2c[nH]c3ccccc23)CC1,–,–,–,–,–,–
C#CCOCCOCCOCCNc1nc(N2CCN(C(=O)CCCCCCCCCCNC(=O)[C@H](CCCCN)n3cc(CCO)nn3)CC2)nc(N2CCN(C(=O)CCCCCCCCCCNC(=O)[C@H](CCCCN)n3cc(C[C@@H](C)CC)nn3)CC2)n1,7.4µM,?,·,–,·,·
CC(=O)COc1cc2c(-c3cc4ccccc4o3)cc(=O)oc2cc1C,–,?,–,?,–,–
O=C(Nc1ccc(Cl)cc1)c1ccc(S(=O)(=O)N2CCOCC2)cc1,–,?,–,–,–,–
CCOc1ccc(NS(=O)(=O)c2ccc(C(=O)N3CCCCC3)cc2)cc1,?,–,–,?,–,–
Cc1ccc(OCc2csc(N)n2)cc1,–,–,83,–,–,35
O=C(C1=C(O)C(=O)N(Cc2cccnc2)C1c1cccc(Oc2ccccc2)c1)c1ccco1 (centres undefined),·,·,·,–,–,·
CC1N(C(=O)N(C)C)CCN1S(=O)(=O)c1ccccc1 (centres undefined),–,–,–,–,–,–
CC(NC(=S)NCc1ccc(F)cc1)C12CC3CC(CC(C3)C1)C2 (centres undefined),?,?,–,–,-85,–
Cc1ccc(-n2nc3c(=O)n(C(C)C(=O)NCCc4cccs4)nc(C)c3c2C)cc1 (centres undefined),?,–,–,?,·,–
Cc1cccc(NC(=O)c2ncn3c2C(=O)N(C)CC3)c1,·,·,·,·,–,·
Cc1cc(C)c(S(=O)(=O)NCCc2ccncc2)c(C)c1,–,–,–,–,–,–
Cc1nc2ccccc2n(CC(=O)Nc2cc(Cl)cc(Cl)c2)c1=O,?,–,–,–,-60.6,–
COC(=O)[C@H](Cc1ccccc1)NC(=O)C1(OC(C)=O)CC(OC(C)=O)C(OC(C)=O)C(OC(C)=O)C1 (some centres undefined),–,–,–,–,–,–
O=C(NCC1CCCO1)c1cc2ccccc2[nH]1 (centres undefined),–,?,121,–,–,15
O=C(N/C(=C\c1ccc(Br)cc1)C(=O)N1CCOCC1)c1ccco1,–,–,–,–,–,–
CSc1nnc(SCC(=O)Nc2ccc3[nH]c(=O)[nH]c3c2)s1,–,–,·,–,–,·
COc1ccc(NC2=Nc3cccc4cccc2c34)cc1,?,–,–,?,–,24.9
O=C1N=c2ccc([N+](=O)[O-])cc2=C1c1sc(=O)[nH]c1O,–,–,–,–,–,–
SMILES,Pf growth 48h,Pf growth 96h,Shiga toxin inh,HCV inhibitor,HCMV antiviral,CHX counter
N/C(=N\OC(=O)c1ccc(Cl)cc1)c1[nH]ncc1Br,–,–,95,–,–,64
CCc1ccc(C(=O)N/N=C/c2ccncc2)s1,?,–,–,13µM,–,23
CCN(Cc1ccccc1)C(c1cccc(C#N)c1)c1nnnn1C(C)(C)C (centres undefined),10µM,?,–,?,–,–
CCc1cc(CNC(=O)c2cc(COc3ccc(C)nc3)on2)on1,–,–,59.2,–,–,44.1
Cn1nnnc1SCC(=O)Nc1ncc(Cl)cc1Cl,–,–,·,–,–,·
CCSc1nnc(NC(=O)NC(CC)(C(F)(F)F)C(F)(F)F)s1,12µM,?,–,?,-79,–
C[C@@H]1CN([C@H](C)CO)C(=O)CCCn2nncc2CO[C@@H]1CN(C)S(=O)(=O)c1cccs1,·,·,·,·,–,·
COc1ccc(NS(=O)(=O)c2cccc(C(=O)NNC(=O)NCCCl)c2)cc1,–,?,–,–,-65,–
COc1ccc(C(=O)Nc2nc3ccccc3s2)cc1OC,?,–,–,–,–,–
Cc1cc(NC(=O)C(C)Oc2ccc(Cl)cc2Cl)no1 (centres undefined),–,1.7µM,–,–,–,–
Cc1ccc(NC(=O)c2ccc(Cl)cc2Cl)c(C(=O)c2ccccc2)c1,·,·,·,·,–,·
Cc1cc(/C(N)=N/OC(=O)c2cccc(Cl)c2)no1,–,–,111,–,–,59
O=S(=O)(c1ccc(Br)cc1)c1nc(-c2ccco2)oc1NCCCn1ccnc1,8.3µM,?,·,–,–,·
COc1ccccc1NC(=O)c1c([N+](=O)[O-])c(C(C)(C)C)nn1C,?,?,–,–,-67.7,–
Cc1cc(C)cc(NC(=O)CSc2ccc(-c3ccccn3)nn2)c1,?,?,–,13µM,–,–
COC(=NC1CCCCC1)C(O)c1c[nH]c2ccccc12 (centres undefined),·,–,–,–,–,–
O=C(NC1CCCC1)C1c2ccccc2OCC(=O)N1Cc1ccc2c(c1)OCO2 (centres undefined),·,·,·,·,–,·
COc1ccccc1CNC(=O)Cn1ncc2c3ccccc3n(Cc3ccccc3C)c2c1=O,·,·,·,·,–,·
CCCCCCCn1c(=N)n(CC(O)c2ccco2)c2ccccc21 (centres undefined),4.15µM,?,–,8.91µM,-72.7,–
O=C(N/N=C/C1CC=CCC1)c1cc2ccccc2cc1O (centres undefined),–,?,–,–,–,13.3
CCCCCCCCCCCCCCCC[n+]1cccc2ccccc21,0.83µM,?,–,4.5µM,-98,–
CCN(CC)C(=O)CSc1nc2c(sc(=S)n2CC)c(=O)n1-c1ccccc1,·,?,–,–,-72,–
Nc1nonc1N/N=C\c1ccccc1,–,–,–,–,–,–
CN1CCN(c2ccc(C(=O)c3ccc(F)cc3)cc2)CC1,–,–,110.6,–,–,–
CSc1nc2nc3c(c(=O)n2[nH]1)CCCC3,–,–,–,–,–,–
CCOC(=O)c1nnn(-c2nonc2N)c1CSc1ccccc1,·,3.3µM,–,–,–,–
CN(C)c1ccc(C(=O)OCC(=O)N2CCOCC2)cc1,–,–,–,–,–,23.5
Cc1ccc(C(=O)COC(=O)CCc2nc3ccccc3[nH]c2=O)cc1C,–,2.62µM,–,–,–,–
